# According to PubChem BioAssay AID624416 (The Scripps Research Institute Molecular Screening Center, 2012):
# In all, about 360,000 compounds went through this assay and about 1,500 (0.42%) were called active. Cut-off read from the data, not from the text of the source: active = inhibition above about 8.5%; inactive = the rest. What follows is part of a selection rich in actives, with near analogues and random picks from the rest.
# Tested on: HIV-1 gp120 / PG9 antibody interaction
# Assay: small molecules engaging PG9 antibody – biochemical, TR-FRET, primary screen (AID 624416)
# Conditions: TR-FRET gp120-PG9 antibody binding; at 6.7 µM; active compounds read high
row,Structure (SMILES),inhibition
1,Cc1cc(Br)ccc1NC(=O)c1cnc(N2CCN(c3ccccn3)CC2)c2ccccc12,-0.94% (inactive)
2,C[C@H]1CN([C@@H](C)CO)C(=O)CCCn2nncc2CO[C@@H]1CN(C)C(=O)Nc1ccc(N2CCN(C)CC2)cc1,-0.47% (inactive)
3,C=CCn1c(CCNC(=O)c2cccs2)n[nH]c1=S,-0.83% (inactive)
4,CCOc1ccc2cc(C#N)c(SCC(=O)OC)nc2c1,33.3% (active)
5,COC(=O)C1=CN(Cc2ccc(OC)cc2)C=C(C(=O)OC)C1c1ccc(O)c(OC)c1,-1.15% (inactive)
6,COC(=O)[C@]12C[C@H](CC(=O)NCc3ccccc3)C(=O)N(CCC3=CCCCC3)C1=C[C@H](C(C)(C)C)O[C@@H]2C,-0.45% (inactive)
7,C=CCOc1cccc(C2C(C(=O)c3ccc(C)o3)=C(O)C(=O)N2c2nnc(C)s2)c1 (stereo unspecified),2.85% (inactive)
8,CC(=O)c1cc(C#N)c(SCC(=O)Nc2nccs2)nc1C,15.3% (active)
9,Cc1ccc(-n2c(SCC(=O)N3CCC(C(=O)O)CC3)nc3ccccc3c2=O)cc1C,-0.77% (inactive)
10,CC(=O)c1sc(NC(=O)CCCOc2ccccc2C)nc1C,12% (active)
11,S=c1ccc2ccccc2[nH]1,1.87% (inactive)
12,CCCCNc1cccc2c1S(=O)(=O)N[C@@H](C)CO2,-0.83% (inactive)
13,COc1cccc(-c2ccc(C#N)c(SCC(=O)NCCc3ccc(Cl)cc3)n2)c1,14.1% (active)
14,CCN1C(=O)N[C@@H]2C[C@H](C(=O)N3CCCC3)[C@H](C)[C@H](c3ccccc3)C[C@@H]21,-1.63% (inactive)
15,O=C(NCc1ccccc1)[C@@H]1CCCN1C(=O)[C@H]1CCCN1C(=O)c1cccc(Cl)c1,-0.83% (inactive)
16,CCc1cccc(NC(=O)C2CCCN(S(=O)(=O)c3ccc4[nH]c(=O)ccc4c3)C2)c1 (stereo unspecified),0.8% (inactive)
17,CC1(C)Cc2ccccc2-c2[nH]c(=S)[nH]c(=O)c21,35% (active)
18,Cc1ccccc1OCC(=O)Nc1nc(C)c(C(=O)N(C)C)s1,0.64% (inactive)
19,COC(=O)c1ccc(CN2C(=O)[C@]3(OCCC=C[C@H]3C)c3c(Br)cccc32)cc1,0.64% (inactive)
20,CC(C)c1ccc(S(=O)(=O)N2CCN(C(=O)CN3C(=O)NC(C)(c4ccccc4)C3=O)CC2)cc1 (stereo unspecified),-0.6% (inactive)
21,NS(=O)(=O)c1ccc2nc(NC(=O)CS(=O)(=O)c3ccc(F)cc3)sc2c1,-0.8% (inactive)
